# An excerpt weighted towards active compounds, which were near 7.2% of everything screened.
# Bfl-1 A1 inh: inhibitors of the anti-apoptotic protein A1, read as caspase activation; hit rate 0.066% among 330,000; MEF A1-2A-BIM cells, Caspase-Glo 3/7 luminescence, 3 h; percent of clofoctol response, vehicle zero; caspase activation, % (concentration not given with the values);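 active = over half of replicate activation scores above 10%, or exactly half above 10 with the replicate mean above 10; inconclusive = replicate mean below 10 yet half the replicates above 10; inactive = over half of replicates below 10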
# SUMO Mot1 rescue: inhibitors of SUMOylation pathway: yeast Mot1-301 growth rescue; S. cerevisiae Mot1-301 growth rescue, ATP luminescence, 38.5C; percent above DMSO median, 100 means doubled; growth rescue, % at 18.8 µM; hit rate 1% among 320,000; AID 2716;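 active = every valid replicate shows activation above 250% relative to neutral control wells; inactive = the rest, any valid replicate at or below 250%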;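 also: OY570 slx delta 5 strain wells were the positive control but not used for scaling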
# AHR act: activators of human aryl hydrocarbon receptor | AHR-responsive luciferase reporter cells, luminescence | hit rate 2.5% among 320,000 | activation, % at 5 µM | P35869; in the data active = activation above about 47%;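 also: 0% = vehicle wells and 100% = reference agonist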
# Efflux pump mplx: antifungal efflux pump inhibition, Nile Red retention; AID 485275; S. cerevisiae Candida pump triplex; inhibition, % at 10 µM; hit rate 0.44% among 330,000;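 active = plate passing quality check with inhibition over a set limit, or well fluorescence over plate mean plus 4 SD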;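 also: Nile Red retained in pooled yeast measured as flow cytometry median fluorescence; 0% = buffer negative control and 100% = Enniatin B positive control; higher means more Nile Red kept so more efflux inhibition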
# ALR inh: human ALR oxidase inhibition via reduced H2O2. purified ALR, DTT oxidation, H2O2 HRP-luminol luminescence. AID 485317. P55789. inhibition, % (test concentration not listed). hit rate 3.8% among 290,000;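 active = mean replicate inhibition above about 79%, with every replicate also reaching it, limit read from the data; inconclusive = only one of the two criteria met; inactive = mean below limit and not every replicate reaching it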
# Target sequence (P55789 whole entry, looked up): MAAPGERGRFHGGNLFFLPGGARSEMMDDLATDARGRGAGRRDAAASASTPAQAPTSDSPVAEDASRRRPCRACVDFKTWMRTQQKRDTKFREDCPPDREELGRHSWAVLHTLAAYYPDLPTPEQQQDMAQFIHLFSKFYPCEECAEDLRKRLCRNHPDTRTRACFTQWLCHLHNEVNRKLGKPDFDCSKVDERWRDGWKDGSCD
# VLA-4 inh: inhibition in a human VLA-4 binding assay; hit rate 0.2% among 330,000; inhibition, % (about 7 µM as worked out from the volumes in the protocol); P13612; VLA-4 expressing cells, ligand binding flow cytometry; AID 2557; in the data active = inhibition above about 50%
# The depositor's hits bear a star; ? = inconclusive; . = no result shown.
SMILES,Bfl-1 A1 inh,SUMO Mot1 rescue,AHR act,Efflux pump mplx,ALR inh,VLA-4 inh
CCOc1ccc(/C=N/n2nnnc2N)cc1O,1,11,8,0,.,5
CC(=O)c1cccc(NC(=O)c2ccccc2N(Cc2ccccc2)S(C)(=O)=O)c1,0,1,-1,0,-9,5
O=C(Nc1cc(S(=O)(=O)N2CCOCC2)ccc1N1CCOCC1)c1cc(=O)[nH]c2ccccc12,1,23,0,0,4,11
Cc1ccc2c(c1)N(CC(=O)NC1CCC(C)CC1)C(=O)c1cccnc1O2 (stereo not given),0,-10,8,0,49,15
CCN1CCN(C(=O)Nc2ccc(Cc3ccc(NC(=O)N4CCN(CC)CC4)cc3)cc2)CC1,0,0,9,0,99*,43
COc1cccc(/C=N/c2oc(-c3ccccc3)cc2C#N)c1O,0,-3,6,0,86*,32
CCOC(=O)Nc1cccc(Nc2ccccc2)c1,1,-6,23,0,99*,-1
CC(=O)n1cc(/C=N/NC(=O)c2ccc([N+](=O)[O-])cc2)c2ccccc21,0,12,8,0,-6,-2
CCOC(=O)c1c(C)[nH]c(C(=O)COC(=O)c2[nH]c(C)c(C(C)=O)c2C)c1C,0,22,4,0,-24,-20
COc1ccccc1CCn1c(N)cc(=O)[nH]c1=O,-1,-7,53*,0,-3,-7
CC(C)Nc1ccc(Nc2ccnc3cc4ccccc4cc23)cc1,-1,183,19,0,99*,33
N#Cc1c(SCC(=O)Nc2ccc(C(F)(F)F)cc2)sc2c(O)cc(=O)[nH]c12,0,-18,3,0,95*,-1
Nc1cccn2c(-c3ccc(Cl)cc3)cnc12,0,-16,70*,0,29,-220
COc1ccccc1C(CNC(=O)C1CC(=O)N(Cc2ccc(C)cc2)C1)N1CCCC1 (stereo not given),1,-19,2,0,-11,25
Cc1ccc(NC(=O)CN(C)C(=O)COc2ccccc2-c2ccccc2)cc1,0,3,3,0,-9,-4
Cc1nnc(SCC(=O)Nc2cccc(C(F)(F)F)c2)[nH]c1=O,0,4,-3,0,98*,-3
COc1cc2cc(CN(Cc3cccs3)C(=S)Nc3ccccc3)c(=O)[nH]c2cc1OC,-1,-9,39,-7,-4,4
CNC(=O)c1cc(Oc2ccc(NC(=O)Nc3ccc(Cl)c(C(F)(F)F)c3)cc2)ccn1,-1,-8,-6,0,-5,-1
CCOC(=O)c1n[nH]n2c1nc(=S)c1ccccc12,-1,21,.,0,1,-4
CCCC(=O)Nc1ccc(-c2csc(NNC(C)=O)n2)cc1,2,1,0,0,99*,3
Cc1cc(N)ccc1-c1cc2ccccc2oc1=O,0,13,5,0,99*,7
CCCOc1ccc(-c2cnc(N)s2)cc1,-4,-5,0,0,98*,-3
CCOc1nc(Nc2ccc(OC)cc2)nc(OCC)n1,0,-4,13,0,6,8
O=C(NC(=S)Nc1nc2c(s1)CSc1ccccc1-2)c1ccccc1,1,16,69*,0,-7,2
Cc1c(O)ccc2c(CN3CCOCC3)cc(=O)oc12,-1,5,2,1,88*,5
SMILES,Bfl-1 A1 inh,SUMO Mot1 rescue,AHR act,Efflux pump mplx,ALR inh,VLA-4 inh
CCSC(=S)c1c(C)[nH]n(-c2ccccc2)c1=O,-1,-1,2,0,33,-4
CCOc1ccc(S(=O)(=O)NNS(=O)(=O)c2ccc(C)cc2C)cc1,1,-4,-1,0,99*,8
Cc1ccc(OC(C)C(=O)N/N=C/c2ccccn2)cc1 (stereo not given),0,14,1,0,-4,5
Cc1ccc2nc(-c3cccc(S(=O)(=O)N4CC(C)OC(C)C4)c3)cn2c1 (stereo not given),-1,135,16,0,98*,13
Cc1cccc(N2C(=O)CCC2=O)n1,0,-3,9,0,-2,-11
COCCNc1nc(-c2ccccc2)nc2ccccc12,0,0,10,0,31,7
CC(C)(C)c1csc(NC(=O)CSC2=NCCS2)n1,1,7,0,0,99*,-10
C[C@H](NC(=O)N1CCn2c1nc1ccccc12)C(=O)NCCc1ccccc1,1,11,8,0,-5,3
CCSc1nc(O)c(Cc2ccccc2)c(=O)[nH]1,0,5,3,0,-13,15
O=[N+]([O-])c1cccnc1-n1cnc2ccccc21,1,-3,1,0,-10,6
OCCCNc1nc(-c2ccccc2)nc2c1oc1ccccc12,0,392,50*,0,1,-1
CCC(Sc1nc2ccccc2s1)C(=O)Nc1nnc(C)s1 (stereo not given),-1,52,11,0,98*,12
O=C(CSc1ncnc2nc[nH]c12)c1ccccc1,0,-11,43,0,2,11
O=c1[nH]c2cc3c(cc2cc1CN(Cc1cccnc1)C(=S)NCc1ccco1)OCCO3,1,-13,28,0,-9,-14
O=C1c2ccc([N+](=O)[O-])cc2C(=O)N1c1ccc(Cl)cn1,0,2,2,0,-11,0
Cc1oc(C(=O)Nc2ccc(C(=O)O)cc2)cc1COc1ccccc1,0,.,1,0,97*,12
CN(C)c1ccc(/C=c2\sc3n(c2=O)CCCN=3)cc1,-5,20,-18,0,99*,-3
CC(C)(C)NC(=O)COC(=O)c1ccc(NC(=O)CC#N)cc1,-1,41,13,0,99*,7
Cc1ccc(Nc2c(-c3ccccc3)nc3cnccn23)cc1,-1,124,3,0,98*,16
O=C(Nc1ccccc1)c1cc2ccc3ccccc3c2s1,-3,26,69*,0,-7,5
COc1cc(C(=O)Nc2ccc(O)cc2C(=O)O)ccc1OC(C)=O,1,-18,1,0,87*,8
COc1cc(C)ccc1N(CCCN1C(=O)c2cccc3cccc(c23)C1=O)C(=O)c1cccs1,?,-1,43,0,-31,22
C=CCC1(/C=N/O)CCOC(C)(C)C1 (stereo not given),1,-7,-1,0,-1,7
CN(C(=O)COC(=O)c1ccc2c(c1)OCO2)C1CCCCC1,0,12,0,0,-6,14

# Screening data (PubChem)
